# High-throughput results as filed in PubChem BioAssay.
# The full list was thinned out, with hits kept by preference.
# Shiga toxin inh – inhibitors of Shiga toxin in Vero cells. Vero cells, Shiga toxin protein synthesis inhibition reporter. inhibition, % at 38.7 µM. 290,000 compounds, 9.2% hits; in the data active means inhibition mostly above about 28%, no sharp cut-off; inactive means mostly below about 43%
# Sm TGR block – blocks Schistosoma mansoni thioredoxin glutathione reductase. 360,000 compounds, 3% hits. purified TGR, DTNB reduction, TNB absorbance 405 nm. AID 485364. Potency, µM (series often up to 114 µM), usual class: inhibitors. Q962Y6; further: nearly all actives have a fitted effect of over 60% in size
#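 First, TGR (20 nM dispensed) and NADPH were mixed with compound. Second, a 15 min room-temperature incubation followed. Third, further NADPH and then DTNB were added to start the reaction. Finally, TNB absorbance was monitored kinetically.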
# CHX counter – affects cycloheximide protein synthesis inhibition readout, counter-screen; cell reporter, cycloheximide protein synthesis inhibition counterscreen; max response, %; 300,000 compounds, 12% hits; in the data active means max response mostly above about 13%, no sharp cut-off; inactive means mostly below about 14%; further: read at 38.3 µM for the half of the compounds with a filed dose
# FBPA Giardia inh – Giardia lamblia aldolase inhibition; A8B2U2; purified Giardia FBPA; Potency, µM (titrated, usually from 59.6 µM), usual class: inhibitors; 290,000 compounds, 0.71% hits; further: nearly all actives have a fitted effect of over 55% in size
#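 40 nM FBPA preincubated 10 min at RT with compound (up to 57.5 uM final), then substrate plus GAPDH/TPI/NAD/arsenate coupling and diaphorase/resazurin added. Fluorescence read after 20 min at RT, 525/598 nm.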
# LmPK inh – inhibitors of Leishmania mexicana pyruvate kinase; purified LmPK, Kinase-Glo ATP luminescence, 1 h; Potency, µM (doses to about 57.5 µM), actives largely listed as inhibitors; 290,000 compounds, 0.37% hits
# Target sequence (Q27686 whole entry, looked up): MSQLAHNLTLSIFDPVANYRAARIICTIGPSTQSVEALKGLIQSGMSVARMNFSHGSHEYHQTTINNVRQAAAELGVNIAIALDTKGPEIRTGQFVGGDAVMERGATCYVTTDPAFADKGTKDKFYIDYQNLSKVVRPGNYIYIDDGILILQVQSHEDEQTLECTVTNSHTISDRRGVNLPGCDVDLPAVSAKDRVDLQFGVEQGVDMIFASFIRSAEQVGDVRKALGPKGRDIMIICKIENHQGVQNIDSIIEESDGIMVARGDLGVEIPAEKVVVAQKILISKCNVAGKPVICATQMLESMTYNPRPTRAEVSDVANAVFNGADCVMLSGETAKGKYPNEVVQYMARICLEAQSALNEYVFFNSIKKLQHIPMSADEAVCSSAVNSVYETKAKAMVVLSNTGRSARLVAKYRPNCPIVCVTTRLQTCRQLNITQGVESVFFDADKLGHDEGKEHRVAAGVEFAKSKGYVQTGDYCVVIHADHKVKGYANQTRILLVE
#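 Pyruvate kinase activity monitored as ATP production (luciferase luminescence). Conditions: 0.1 nM enzyme, 0.5 mM PEP, 0.1 mM ADP, 1 h, RT; normalized against uninhibited and no-enzyme wells.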
# Tb PYK inh – inhibitors of Trypanosoma brucei pyruvate kinase | Q57TT1 | TbPYK enzyme, Kinase-Glo Plus ATP luminescence, 45 min | Potency, µM (series often up to 76.8 µM), hits mostly inhibitors | 410,000 compounds, 0.12% hits; further: nearly all actives have a fitted effect of over 50% in size
#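 Assay buffer: 50 mM TEA pH 7.2, 100 mM KCl, 10 mM MgCl2, 0.05% BSA, 0.01% Tween-20. Pyruvate kinase from T. brucei plus substrate met compound, then ADP (130 uM final). Luminescence was read post 45 min RT.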
# A number is an active result; . = inactive; ? = inconclusive; / = no result shown; + = active, no number; [ ] = another dose, or the depositor's remark. Unless noted, the call rests on the fitted dose curve; in most records, active means well fitted curve in the direction sought with a large enough effect; inconclusive means small, poorly fitted or top-dose-only effect, or another doubt; inactive means no such curve, though single readings can be large; an effect the other way counts as inactive or inconclusive.
SMILES,Shiga toxin inh,Sm TGR block,CHX counter,FBPA Giardia inh,LmPK inh,Tb PYK inh
CC(C)(C)c1ccc(S(=O)(=O)N2CCC(Oc3ccc(-n4cnnn4)cc3)CC2)cc1,/,.,/,/,/,.
COc1cccc(-n2c(C)c3c(OC)cccc(=O)c3c2C)c1,.,22.4µM,.,?,.,.
COC(=O)c1ccnc(SCC(=O)c2ccccc2)c1,79,.,43,.,.,.
CN(C)S(=O)(=O)c1ccc(C(=O)NCc2ccccc2)cc1,.,.,.,.,.,.
Cc1ccc(-n2nc(C(=O)N(C)c3ccccc3Cl)c3c4ccccc4n(C)c3c2=O)cc1,/,.,/,/,/,.
CCOc1ccc(CNC(=O)c2ccccc2NC(=O)C2=CSCCO2)cc1,.,.,.,/,.,.
COc1cc(C(=O)Cc2nc3ccccc3n2C)cc(OC)c1OC,.,.,.,.,.,.
Cc1ccc(N/C(=C\C(=O)c2ccccc2)C(=O)O)cc1,100,.,47,.,.,.
Fc1cc2nc(-c3ccncc3)[nH]c2cc1F,.,.,24,.,.,.
O=C(NCC(c1cccnc1)N1CCOCC1)Oc1ccccc1 (stereo not drawn),75,?,24,.,.,.
CCOc1ccccc1C(=O)Nc1nc2c(s1)CC(C)CC2 (stereo not drawn),/,.,/,/,/,.
CC(C)(C)c1ccc(-c2nc(C#N)c(NCc3ccncc3)o2)cc1,91.2,.,56.7,.,.,.
COc1ccc(-c2csc(COC(=O)C(C)(C)C)n2)cc1,75,.,30,.,.,.
COc1ccc(NC(=O)CSc2nnc(NC(=O)C3CCC3)s2)c(OC)c1,.,.,.,.,.,.
CCOC(=O)CCn1nc(-c2ccc(Cl)cc2)cc1N,.,.,20,.,.,.
O=[N+]([O-])c1ccccc1N/N=C/c1cc2ccccc2nc1Cl,+,.,.,.,.,.
O=[N+]([O-])c1ccc(S(=O)(=O)N/N=C/c2cccs2)cc1,27,.,20,.,.,.
COc1ccc(OCC(=O)Nc2ccc3c(c2)nc(CCNC(C)=O)n3C)cc1,.,.,.,.,.,.
CCOC(=O)CSc1nc2cc3c(cc2cc1C#N)OCO3,182.0,?,.,.,.,.
CC(C)NC(=O)c1nc2ccccc2s1,30.5,.,23.7,.,.,.
O=C(COc1ccc(Cl)cc1)NCCc1csc(-c2ccc(C(F)(F)F)cc2)n1,/,.,/,/,/,.
O=C(COC(=O)Cn1cnc2ccccc2c1=O)NNC(=O)c1ccc(Br)cc1,/,/,/,/,/,.
c1ccc(CNc2ccc(CNc3ncn[nH]3)cc2)cc1,.,.,18,.,.,.
Cc1ccc(Cn2c(SCc3ccc(C(=O)N4CCCCC4)cc3)nc3ccncc32)cc1,/,.,/,/,/,.
Cc1ccc(CNC(=O)COC(=O)c2ccc(Br)o2)cc1,/,.,/,/,/,.
SMILES,Shiga toxin inh,Sm TGR block,CHX counter,FBPA Giardia inh,LmPK inh,Tb PYK inh
COc1cc(/C=C(\CC(=O)O)c2nc3ccccc3s2)cc(OC)c1O,.,.,.,.,.,?
Cc1cc(-n2nc3ccccc3n2)c(O)c([N+](=O)[O-])c1,.,?,.,.,.,.
c1ccc(CCc2nc(-c3ccccn3)no2)cc1,125.0,.,30.8,.,.,.
O=C(Nc1ccc(Cl)cc1-c1nc2ccccc2s1)c1ccco1,79,.,.,.,.,.
N#CC1=C(N)NC(SCC(=O)c2ccccc2)=C(C#N)C12CCCC2,67,.,40,.,.,.
CCn1c(SCC(=O)N/N=C/C=C/c2ccco2)nnc1-c1ccc(OC)cc1,.,31.6µM,.,?,.,.
Cc1ccc(-n2ncc3c(=O)n(CC(=O)N(C)C)cnc32)cc1C,.,?,14,.,.,.
COc1cccc(NC(=O)c2ccc3[nH]c(C)cc(=O)c3c2)c1,/,.,/,/,/,.
COc1ccc(CCNC(=O)c2ccc3nc(N4CCCCC4)sc3c2)cc1OC,34.4,.,22.1,.,.,.
Cn1cc([N+](=O)[O-])c(C(=O)Nc2ccc(-c3nc4ccccc4[nH]3)cc2)n1,.,.,32,.,.,.
CN(C)c1ccc(/C=C(\Cl)c2nc3ccccc3s2)cc1,79,.,66,.,.,.
Cc1ccccc1-c1csc(N)n1,/,/,/,/,/,.
CN(C)c1ccc(C(CNC(=O)c2ccco2)N2CCCC2)cc1 (stereo not drawn),47.6,.,.,/,.,.
N#C/C(=N\Nc1cccc(Cl)c1)C(=O)c1ccccc1,.,.,.,.,.,.
COc1cccc(C(=O)NC2=NCCS2)c1,41.5,.,29.3,.,.,.
COc1ccc(C2=NOC(C(=O)N3CCCc4ccccc43)C2)cc1 (stereo not drawn),.,.,23,.,.,.
O=C(C1CCC1)N1CCc2cc(S(=O)(=O)NCc3ccc(F)cc3)ccc21,/,.,/,/,/,.
CC(=O)Nc1cccc(C(=O)NC2CCCc3c2cnn3-c2cc(C)cc(C)c2)c1 (stereo not drawn),.,.,25,.,.,.
Cc1cc(C=C2C(=O)c3ccccc3C2=O)c(C)n1-c1ccccc1,118,?,51,.,.,.
O=C(/C=C/c1ccc(Cl)c(Cl)c1)n1cccn1,.,.,.,.,.,.
CCc1noc(C)c1C(=O)NNC(=O)c1ccc(N(CC)CC)cc1,/,.,/,/,/,.
Cc1cc2nc(-c3cccc(NC(=O)c4ccc(Br)o4)c3C)oc2cc1C,.,.,24,.,.,.
CCN(Cc1ccccc1)C(=O)CN1C(=O)COc2ccc(S(=O)(=O)N3CCOCC3)cc21,/,.,/,/,/,.
O=C(CCN1C(=O)[C@@H]2Cc3ccccc3CN2C1=O)NCc1ccccc1Cl,.,.,.,/,.,.
COc1ccc(CCNC(=O)C(=O)c2c[nH]c3ccccc23)cc1OC,.,.,.,.,.,.
SMILES,Shiga toxin inh,Sm TGR block,CHX counter,FBPA Giardia inh,LmPK inh,Tb PYK inh
COc1ccc(/C=N/Nc2ccc(C(=O)O)cc2)cc1OC,.,.,27,.,.,.
Cc1ccc(CN(C)C(=O)C2CCCN2C(=O)c2cccs2)o1 (stereo not drawn),.,7.9µM,.,.,.,?
CC(C)(C)c1ccc(C(=O)n2cnc3ccccc32)cc1,64,.,30,.,.,.
Cc1nc(C)c(-c2ccc(SCc3ccccc3F)nn2)s1,119,.,33,.,.,.
CCCC(=O)NC(=S)Nc1ccc(N2CCOCC2)c(Cl)c1,44,.,19,.,.,.
Oc1ccc(-c2nc(-c3ccc(F)cc3)c(-c3ccncc3)[nH]2)cc1,/,.,/,.,/,.
Cc1cccc(-n2ccnc2CN2CCN(C3CCCC3)C(CCO)C2)c1 (stereo not drawn),.,?,.,.,.,.
Cc1ccccc1CC1(CO)CCCN(Cc2ccccc2Cl)C1 (stereo not drawn),.,25.1µM,.,.,.,.
C=C(C)CN(CC)C(=O)CC1C(=O)NCCN1CC(C)(C)C (stereo not drawn),.,39.8µM,.,.,.,.
Cc1ccc(Cl)cc1N(C)C(=O)c1sc2nc3n(c(=O)c2c1C)CCCC3,/,.,/,/,/,.
